Our source for the composite z-score and z-score values is PubChem BioAssay.

Structures are written as SMILES. Activity calls are given as the source filed them.

Assay [1] can be described thus: small molecules captured by biotinylated probe aFSTL3 – biochemical, small-molecule microarray, fluorescence 635/667, stem cell growth factor project, primary screen (AID 1064).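 Further: measures binding of the biotinylated anti-FSTL3 antibody to printed compounds.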 The conditions noted are these: higher = more signal.
Assay [2] in a line: binders from COS7 lysate, DM2A8 probe, primary screen, torsin A project, cell lysate, small-molecule microarray, fluorescence 635/667 (AID 1065). The note with it: higher = more signal, COS7 lysate expressing mutant human TOR1A.
Assay [3] is described as follows: small molecules captured by biotinylated probe aFGF2 – biochemical, small-molecule microarray, fluorescence 635/667, stem cell growth factor project, primary screen (AID 1067).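 Further: measures binding of biotinylated aFGF2 protein to printed compounds on slides; z-score merges feature fluorescence and signal-to-noise across triplicate slides.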 The conditions noted are these: higher = more signal.
Assay [4] in a line: small molecules captured by biotinylated probe aFGF10 – biochemical, small-molecule microarray, fluorescence 635/667, stem cell growth factor project, primary screen (AID 1071).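 Further: score merges 667 nm spot intensity and signal to noise from triplicate slides.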 The conditions noted are these: higher = more signal.
For assay [5], the target named is Neurogenic locus notch homolog protein 2 (Homo sapiens) (UniProt Q04721). The experiment in a line: small molecules binding Notch2 protein – biochemical, small-molecule microarray, 635 nm fluorescence, stem cell growth factors, primary screen (AID 1073). The conditions noted are these: higher = more signal.
Chain of Neurogenic locus notch homolog protein 2 (Homo sapiens) (Q04721 whole entry, looked up, canonical isoform): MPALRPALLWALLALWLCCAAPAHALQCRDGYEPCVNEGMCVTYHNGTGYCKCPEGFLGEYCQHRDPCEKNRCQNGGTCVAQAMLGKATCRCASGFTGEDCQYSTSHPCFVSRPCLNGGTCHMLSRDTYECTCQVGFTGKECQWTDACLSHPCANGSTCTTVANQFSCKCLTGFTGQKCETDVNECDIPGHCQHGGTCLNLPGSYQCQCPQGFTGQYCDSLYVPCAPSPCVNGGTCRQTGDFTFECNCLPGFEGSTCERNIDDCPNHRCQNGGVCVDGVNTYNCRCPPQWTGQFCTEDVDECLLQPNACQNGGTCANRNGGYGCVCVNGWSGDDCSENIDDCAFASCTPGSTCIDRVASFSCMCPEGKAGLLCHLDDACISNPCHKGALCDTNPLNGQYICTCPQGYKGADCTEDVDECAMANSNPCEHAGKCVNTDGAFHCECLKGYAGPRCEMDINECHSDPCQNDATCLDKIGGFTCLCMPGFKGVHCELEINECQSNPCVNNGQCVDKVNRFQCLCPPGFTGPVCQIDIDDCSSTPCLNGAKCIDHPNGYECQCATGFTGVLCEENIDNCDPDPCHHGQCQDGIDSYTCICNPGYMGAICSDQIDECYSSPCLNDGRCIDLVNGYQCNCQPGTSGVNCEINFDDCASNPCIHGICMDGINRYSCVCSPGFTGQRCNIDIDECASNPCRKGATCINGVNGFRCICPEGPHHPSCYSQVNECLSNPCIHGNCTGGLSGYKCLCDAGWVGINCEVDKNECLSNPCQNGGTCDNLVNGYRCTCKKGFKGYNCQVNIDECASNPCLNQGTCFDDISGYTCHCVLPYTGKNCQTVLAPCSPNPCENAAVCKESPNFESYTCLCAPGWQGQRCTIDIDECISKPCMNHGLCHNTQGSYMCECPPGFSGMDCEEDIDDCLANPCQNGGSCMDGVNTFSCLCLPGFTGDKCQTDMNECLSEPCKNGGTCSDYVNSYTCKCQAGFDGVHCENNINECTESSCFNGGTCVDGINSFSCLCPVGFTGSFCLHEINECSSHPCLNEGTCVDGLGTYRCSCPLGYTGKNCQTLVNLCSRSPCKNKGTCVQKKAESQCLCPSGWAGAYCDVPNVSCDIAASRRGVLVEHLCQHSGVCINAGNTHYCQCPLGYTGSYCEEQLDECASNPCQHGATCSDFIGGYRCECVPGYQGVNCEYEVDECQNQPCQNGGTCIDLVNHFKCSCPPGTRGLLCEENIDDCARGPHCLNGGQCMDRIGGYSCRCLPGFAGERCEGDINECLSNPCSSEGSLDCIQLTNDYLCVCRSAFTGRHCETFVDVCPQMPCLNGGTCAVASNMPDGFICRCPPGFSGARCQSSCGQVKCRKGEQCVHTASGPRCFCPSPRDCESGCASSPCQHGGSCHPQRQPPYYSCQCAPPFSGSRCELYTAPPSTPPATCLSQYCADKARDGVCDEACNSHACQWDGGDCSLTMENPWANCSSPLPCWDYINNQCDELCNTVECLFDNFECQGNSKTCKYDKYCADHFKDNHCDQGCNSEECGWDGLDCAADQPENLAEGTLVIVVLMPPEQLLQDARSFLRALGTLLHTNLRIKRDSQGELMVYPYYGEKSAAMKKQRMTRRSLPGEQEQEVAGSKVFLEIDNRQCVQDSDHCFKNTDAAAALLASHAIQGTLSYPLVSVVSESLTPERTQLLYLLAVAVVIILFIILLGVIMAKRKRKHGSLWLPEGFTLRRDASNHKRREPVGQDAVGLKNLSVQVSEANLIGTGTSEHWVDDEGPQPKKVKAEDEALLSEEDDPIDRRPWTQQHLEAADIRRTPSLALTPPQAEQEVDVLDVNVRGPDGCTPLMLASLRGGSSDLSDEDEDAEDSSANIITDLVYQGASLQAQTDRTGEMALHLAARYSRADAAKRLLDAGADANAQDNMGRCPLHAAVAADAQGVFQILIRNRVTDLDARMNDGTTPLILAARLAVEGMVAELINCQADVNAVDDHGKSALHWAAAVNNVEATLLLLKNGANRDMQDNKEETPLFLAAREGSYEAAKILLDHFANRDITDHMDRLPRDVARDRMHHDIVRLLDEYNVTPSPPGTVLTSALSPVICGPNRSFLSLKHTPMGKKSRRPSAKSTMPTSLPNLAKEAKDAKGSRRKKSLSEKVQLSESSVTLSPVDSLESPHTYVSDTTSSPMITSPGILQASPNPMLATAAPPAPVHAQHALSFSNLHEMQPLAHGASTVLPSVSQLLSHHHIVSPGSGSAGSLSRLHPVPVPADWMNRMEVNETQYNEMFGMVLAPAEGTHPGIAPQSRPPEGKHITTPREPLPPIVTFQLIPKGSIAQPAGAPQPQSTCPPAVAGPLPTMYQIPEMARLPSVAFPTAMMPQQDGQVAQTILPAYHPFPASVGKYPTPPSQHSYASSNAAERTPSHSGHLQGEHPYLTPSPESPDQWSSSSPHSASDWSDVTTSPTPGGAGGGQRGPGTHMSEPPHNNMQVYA
The target in assay [6] is Pro-neuregulin-1, membrane-bound isoform (Homo sapiens) (UniProt Q02297). The experiment in a line: small molecules binding neuregulin-1 protein – biochemical, small-molecule microarray, fluorescence 635/667, psychiatric disease protein project, primary screen (AID 1075).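 Further: score combines 667 nm spot fluorescence with signal to noise.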 The note with it: NRG1 binding, 635 nm fluorescence, higher = more signal.
Chain of Pro-neuregulin-1, membrane-bound isoform (Homo sapiens) (Q02297 whole entry, looked up, the tested form may be a part, canonical isoform): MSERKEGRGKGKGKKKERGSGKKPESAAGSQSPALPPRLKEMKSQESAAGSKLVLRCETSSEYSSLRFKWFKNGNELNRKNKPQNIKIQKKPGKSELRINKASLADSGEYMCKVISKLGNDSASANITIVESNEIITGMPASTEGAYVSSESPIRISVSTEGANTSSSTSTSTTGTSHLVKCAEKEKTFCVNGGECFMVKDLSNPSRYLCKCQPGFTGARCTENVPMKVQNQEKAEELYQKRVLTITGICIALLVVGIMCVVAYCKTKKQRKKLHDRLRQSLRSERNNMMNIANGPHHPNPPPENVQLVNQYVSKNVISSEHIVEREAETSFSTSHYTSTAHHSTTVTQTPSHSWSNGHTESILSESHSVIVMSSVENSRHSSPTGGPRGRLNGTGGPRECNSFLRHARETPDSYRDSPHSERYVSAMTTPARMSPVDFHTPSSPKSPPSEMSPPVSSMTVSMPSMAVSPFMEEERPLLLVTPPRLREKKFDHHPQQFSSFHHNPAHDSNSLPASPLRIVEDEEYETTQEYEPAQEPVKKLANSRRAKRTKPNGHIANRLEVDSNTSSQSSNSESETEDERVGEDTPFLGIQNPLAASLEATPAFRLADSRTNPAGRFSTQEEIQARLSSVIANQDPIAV
Assay [7] has as its system Neuregulin-1 EGF-like domain. The assay can be described thus: small molecules binding NRG1 EGF domain – biochemical, small-molecule microarray, 635 nm fluorescence, primary screen (AID 1081).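 Further: binding of the protein to compounds printed on small-molecule microarray slides.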 The note with it: higher = more signal.
The nature of assay [8]: FRG1 expression reporter modulators in myotubes – cell-based, C2C12 myotubes, firefly/Renilla luciferase, luminescence, FRG1 inhibition for FSHD, primary screen (AID 1084). The note with it: FRG1 promoter luciferase, higher = more signal, called active from +8 up or from −8 down.
Assay [9] in a line: small molecules captured by biotinylated probe aFST – biochemical, small-molecule microarray, fluorescence 635/667, stem cell growth factor project, primary screen (AID 1086).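 Further: score merges 667 nm fluorescence with signal-to-noise of each printed compound spot.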 The conditions noted are these: higher = more signal.
The nature of assay [10]: binders of probe aHhip on microarray, primary screen, stem cell growth factor project, biochemical, small-molecule microarray, fluorescence 635/667 (AID 1087).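 Further: score merges spot fluorescence at 667nm with spot signal to noise ratio.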 The note with it: higher = more signal.

`COC(=O)C(CC#Cc1ccc2c(c1)[C@]1(C(=O)N2)[C@H](C(=O)N2CCCCCCC2)[C@H]2C(=O)O[C@H](c3ccccc3)[C@H](c3ccccc3)N2[C@@H]1c1ccc(O)cc1)C(=O)OC`: the composite z-score in [1] is 0.565; in assay [2], -1.17; in [3] it was -0.167; in assay [4], -0.542; in assay [5], -1.07; in assay [6], -0.712. In addition, the figures for the composite z-score in assay [7], in assay [9] and in [10] were -0.466, -0.137 and -0.306, respectively. Also, the z-score in assay [8] is 1.65 (inactive).

Take `CCN1C(C)=C(C(=O)OC)[C@@H](c2ccccc2)N2C(=O)[C@](O)(C(=O)OC)[C@@H](c3ccccc3)C(C(C)=O)=C12`: the composite z-score in [1] was -0.0393; in [2] it was -0.0183; in assay [3], -0.0621; in assay [4], 0.391; in assay [5], 0.991; in [6], -0.485. Moreover, the composite z-score in assay [7] is 0.913; in assay [9] it was 0.283; in assay [10], -0.262. Also, the z-score in assay [8] was -1.88 (inactive).

As for `COC(=O)C1=CC(c2ccc(CO)cc2)=CC(c2cccs2)N(Cc2cccc(OC(F)(F)F)c2)C=C1C(=O)OC` (stereo not given), the composite z-score in [1] was -0.0169; in assay [2] it was 1.41; in assay [3], -0.0375; in [4], 0.862; in [5], 1.17; in [6], 2.03. Besides, the composite z-score in assay [7] stood at 1.17; in [9] it was 0.48; in assay [10], 0.0866. In addition, the z-score in assay [8] was -0.497 (inactive).

Consider `O=C1O[C@H](c2ccccc2)[C@H](c2ccccc2)N2[C@H]1[C@@H](C(=O)Nc1nc3ccccc3s1)[C@]1(C(=O)Nc3ccc(C#CC4(O)CCCCCC4)cc31)[C@H]2c1ccc(O)cc1`, for which the composite z-score was -0.299 in [1]; -0.0427 in assay [2]; -0.0407 in [3]; 0.443 in assay [4]; 1.34 in assay [5]; 1.8 in assay [6]. In addition, the composite z-score in assay [7] is 1.14; in assay [9], 0.668; in assay [10] it was 0.0623. The z-score in [8] is 0.36 (inactive).

As for `CC(C)[C@H]1NC(=O)[C@@]23C(=O)N[C@@H](Cc4ccccc4)C2[C@H](C)[C@@]2(C)O[C@H]2C3/C=C/C/C=C\CNC(=O)[C@H](C)NC1=O` (stereo not given in full), the composite z-score was 0.11 in [1]; -0.663 in assay [2]; -0.164 in assay [3]; 0.51 in assay [4]; -1.59 in assay [5]; -0.967 in [6]. In addition, the composite z-score in assay [7] was 0.754; in assay [9], -0.367; in [10] it was -0.399. The z-score in [8] is 0.194 (inactive).

Regarding `CN(C)c1ccc(C(O)C2C=CC3C(=O)NC(=O)C3N2Nc2ccc(Cl)cc2Cl)cc1` (stereo not given), the composite z-score in assay [1] is 0.649; in [2], -0.0467; in [3] it was 0.021; in [4], 0.294; in [5] it was 0.879; in assay [6], 1.18. Moreover, the composite z-score in [7] was determined as 1.11; in assay [9], 1.38; in assay [10], 0.0677. The z-score in assay [8] is 3.74 (inactive).

On to `COc1ccc(C(=O)Nc2ccc(CN3C(=O)[C@]4(O[C@H](CCn5cc(CCO)nn5)[C@@H]([Si](C)(C)c5ccc(OC)cc5)[C@@H]4C)c4ccccc43)cc2)cc1`, for which the composite z-score in assay [1] was determined as 0.263; in assay [2], 0.259; in assay [3], 0.0331; in [4], 1.05; in assay [5], 1.46; in [6], 0.485. For the same compound, the composite z-score in [7] is 1.09; in [9] it was -0.177; in assay [10], -0.0645. Moreover, in assay [8], the z-score was -3.72 (inactive).

On to `NC(=O)[C@H]1[C@@H]2C(=O)O[C@@H](c3ccccc3)[C@@H](c3ccccc3)N2[C@@H](c2ccc(O)cc2)[C@]12C(=O)Nc1ccc(C#CCCO)cc12`, for which the composite z-score in [1] is 0.545; in assay [2], -0.831; in [3], -0.12; in assay [4] it was -0.861; in assay [5], -0.982; in assay [6], -0.0709. For the same compound, the composite z-score in assay [7] was 1.12; in [9] it was -0.605; in [10], -0.251. Also, the z-score in assay [8] is -0.89 (inactive).

Turning to `C=CCNC(=O)[C@H]1[C@@H]2C(=O)O[C@@H](c3ccccc3)[C@@H](c3ccccc3)N2[C@@H](c2ccc(O)cc2)[C@]12C(=O)Nc1ccc(C#CCNC(N)=O)cc12`, the composite z-score in [1] is 0.587; in assay [2], -0.0883; in assay [3] it was -0.128; in [4], -0.608; in [5] it was -1.11; in assay [6] it was 1.07. Besides, the composite z-score in assay [7] was 0.858; in assay [9], -0.526; in assay [10], -0.21. Also, the z-score in assay [8] is -0.477 (inactive).

Turning to `C/C(=N\O)C(=O)NCCCCCNC(=O)OCc1ccccc1`, the composite z-score in [1] was -0.286; in assay [2], 0.135; in assay [3] it was -0.0711; in [4] it was 0.418; in assay [5], 0.475; in assay [6], 0.0391. Besides, the values for the composite z-score in [7], in assay [9] and in assay [10] were 0.619, 0.271 and -0.226, respectively. The z-score in assay [8] is 0.725 (inactive).

For `C=C(COC)/C(=C/C[C@@H](OC(=O)c1ccncc1)c1ccc(OCCO)cc1)c1cc(C(=O)OC)ccc1OC`, the composite z-score in assay [1] is -0.202; in assay [2], 0.984; in [3], -0.0775; in assay [4], 0.702; in assay [5], 0.864; in assay [6], 1.44. Besides, the composite z-score in assay [7] came out at 1.2; in assay [9], 0.238; in assay [10], 0.219. Besides, in assay [8], the z-score was -2.14 (inactive).

As to `C=CCN1C(=O)[C@@]2(Cc3ccccc3)N=C(c3ccc(OCCCO)cc3)O[C@H]2c2ccccc21`, the composite z-score in assay [1] is 1.02; in assay [2] it was 0.22; in [3] it was 0.0714; in assay [4], 0.0096; in [5] it was 0.895; in assay [6] it was 0.14. For the same compound, the composite z-score in assay [7] is 1.14; in assay [9] it was 0.691; in [10] it was -0.132. Moreover, the z-score in assay [8] was -2.86 (inactive).
